The campaign covered roughly 6,200 compounds. About 2,900 (47%) were called active. Rule as the data show it: active = inhibition above about 50%; inactive = the rest. The set was probably picked from earlier hits. The list shows a part of the results.
Test: Mycobacterium tuberculosis growth inhibition, primary screen (AID 1259343)
Conditions: inhibition: at 10 µM, active compounds read high; outcome: 10 uM

| Structure (SMILES) | inhibition |
| --- | --- |
| O=C1CC(=O)N2C(c3ccccc3)=CSC2(OCCS)N1 (stereo not given) | -5.38% (inactive) |
| CC1NC(=S)N(CCc2nc(C(C)(C)C)cs2)C1=O (stereo not given) | 12.2% (inactive) |
| Cc1ccc(-n2cc(CN(C)Cc3cccnc3)c(-c3ccc(F)cc3)n2)cc1 | 46.4% (inactive) |
| N#Cc1cccc(NN=C2CCN(c3ccc(F)cc3)CC2)c1 | 95.8% (active) |
| Nc1nc(-c2ccc(F)cc2F)cs1 | 33.6% (inactive) |
| O=S(=O)(Nc1nc2ccccc2s1)c1ccccc1 | 57.6% (active) |
| COc1cccc(Nc2nc(C(N)C3CCCCC3)cs2)n1 (stereo not given) | 86.2% (active) |
| O=C(Nc1ccc(Oc2ccccc2F)cc1)C1CCN(C(=O)C#Cc2ccccc2)CC1 | 89.6% (active) |
| O=C1CSC2=NCN(c3ccc(Cl)c(Cl)c3)CN12 | 71.9% (active) |
| O=C(C=Cc1cccs1)N1CCN(Cc2nc3ccccc3s2)CC1 | 67.3% (active) |
| CCCc1cc(=O)[nH]c(-n2nc(C)cc2NC(=O)c2ccc(Br)cc2)n1 | 99.8% (active) |
| COc1ccc(CC(=O)Nc2cc(C)nn2-c2nc(C)cc(=O)[nH]2)cc1 | 101% (active) |
| COCCCC1CCN(Cc2nc(Cc3ccccc3Cl)no2)CC1 | 29.1% (inactive) |
| CCCCn1c(O)c(C=Nc2ccccc2C(=O)O)c(C)c(C#N)c1=O | -10.6% (inactive) |
| O=C(C=Cc1ccc(Br)o1)NC1CCCCCC1 | 89.5% (active) |
| COc1c2ccccc2nc2occc12 | 89.7% (active) |
| O=C(O)c1cc(-c2ccc(Cl)c(Cl)c2)ns1 | 90% (active) |
| Cc1n[nH]c(C)c1N=Nc1ccc(Br)cc1 | 104% (active) |
| COCc1nc(NCCC2=CCCCC2)c2cnn(C)c2n1 | -33.4% (inactive) |
| COC(=O)NNC(=S)NC(=O)C12CC3CC(CC(C3)C1)C2 | 97.8% (active) |
| CN=c1scc(-c2cccc(Br)c2)n1N=Cc1cccc(O)c1O | 17.2% (inactive) |
| CSc1nnc(SCc2cc(C)no2)s1 | 27.2% (inactive) |
| CC(C)(C)c1csc(NC(=O)c2ccc(Cl)s2)n1 | -24% (inactive) |
| COc1ccc(CC2CCN(S(=O)(=O)c3ccc(C#N)cc3)CC2)cc1 | 52.4% (active) |
| COC(=O)C1=C(C(=O)OC)SC(=CC(=S)c2ccc(OC)cc2)S1 | 82.8% (active) |

| Structure (SMILES) | inhibition |
| --- | --- |
| N#CC1=C(N)SC(N)=C(C#N)C1c1ccc(-c2ccccc2)cc1 | 14.3% (inactive) |
| COc1ccc(N=c2scc(-c3cc4ccccc4o3)n2CC2CCCO2)cc1 (stereo not given) | 77% (active) |
| CC1CCc2nc(NC(=O)CSC(=S)N3CCCCC3C)sc2C1 (stereo not given) | 32.5% (inactive) |
| Cc1ccc(NC(=O)CN2CCc3ccccc32)cc1F | 54.7% (active) |
| Cc1ccc(-c2nc(C)sc2CC(=O)NC(C)C2CC2)cc1 (stereo not given) | 33.3% (inactive) |
| NC(=O)c1cc2c(cc1-c1cccc(C(F)(F)F)c1)OCO2 | 22.9% (inactive) |
| CCCC(C)NC(=O)CSc1nnc(Nc2ccc(CC)cc2)s1 (stereo not given) | 84.9% (active) |
| CC(C)c1cc(C(=O)N2C[C@@H]3[C@H](C2)[C@H]2CC[C@@H]3O2)cs1 | -8.56% (inactive) |
| COc1cccc(-c2cc(C(=O)O)n3nc(-c4ccccc4)cc3n2)c1 | 104% (active) |
| Cc1cccc(-c2ccc(NC(=O)C3CCN(C(=O)Cn4cccn4)CC3)cc2)c1 | inactive |
| CN(CCC#N)c1ccc(C=NNC(N)=S)cc1 | 29.2% (inactive) |
| COC(=O)c1cc(-c2ccc3c(c2)CC(C)O3)on1 (stereo not given) | 45.8% (inactive) |
| Clc1ccc(C2=Nn3c(nnc3C3CCCCC3)SC2)c(Cl)c1 | -20.9% (inactive) |
| CC(=O)[C@H]1CCC2C3CCC4=CC(=O)CC[C@]4(C)C3CC[C@@]21C (stereo not given in full) | 49.6% (inactive) |
| CCOC(=O)CCCCCCCCCCCCC1C=CCC1 (stereo not given) | -30.7% (inactive) |
| O=C(NN=Cc1ccc(O)cc1)c1cc(C23CC4CC(CC(C4)C2)C3)[nH]n1 | 16.7% (inactive) |
| CC(C)(C)c1nc2sc3c(c2c(=O)o1)CCCC3 | 25.7% (inactive) |
| COc1ccc2c(c1)CCC1C2CC[C@@]2(C)C1CC[C@@H]2O (stereo not given in full) | 46% (inactive) |
| c1nc(N2CCCCC2)c2c3c(sc2n1)CCCC3 | 30% (inactive) |
| CC(C)OCCCNc1ncnc2c1c(-c1ccccc1)cn2-c1ccccc1 | 101% (active) |
| CSc1nsc(SC)c1NC(=O)OC1CCCCC1 | 11.5% (inactive) |
| Cc1sc(NN=Cc2cccc(O)c2)nc1-c1ccccc1 | 94.2% (active) |
| O=C(c1c(F)c(F)cc(F)c1F)N1CCC(Cc2ccc(C(F)(F)F)cc2)CC1 | 71.6% (active) |
| N#Cc1nc(NC(=O)c2ccc(N3CCCC3)c(F)c2)[nH]c1C#N | 70.6% (active) |
| Cc1ccccc1CCC1CCCN(Cc2nnc(-c3ccco3)o2)C1 (stereo not given) | 2.39% (inactive) |

| Structure (SMILES) | inhibition |
| --- | --- |
| O=c1oc2ccccc2c(O)c1C(c1cncs1)c1c(O)c2ccccc2oc1=O | -17.6% (inactive) |
| Fc1ccccc1-c1noc2nc(OCc3ccccn3)ccc12 | 90.2% (active) |
| Cc1ccccc1CN1CCN(c2ccc(S(=O)(=O)C(F)F)cc2)CC1 | 27.6% (inactive) |
| NC(=O)C1CCN(C(=O)CCC2CCCC2)CC1 | -28.4% (inactive) |
| c1ccc(Sc2c(-c3ccccc3)nc3ncccn23)cc1 | inactive |
| CCCOC(=NCCCN(C)C)NC(=O)c1ccc(Cl)c(Cl)c1 | 43.6% (inactive) |
| O=C(C1CCC1)N1CCC(CCc2ccc(-c3ccccc3)cc2)CC1 | 44.8% (inactive) |
| COc1c(F)cc(NS(=O)(=O)N(C)Cc2ccccc2)cc1F | 31.6% (inactive) |
| CC1=CC(=NNc2nc3ccccc3[nH]2)CC(C)(C)C1 | 24.5% (inactive) |
| COc1ccc(C2C=C(c3ccc(Cl)cc3)Nc3nnnn32)cc1 (stereo not given) | 7.81% (inactive) |
| COc1ccc(OCCN2C(=O)CN(/C=C/c3ccccc3)C2=O)cc1 | -5.21% (inactive) |
| Brc1ccc2c(c1)C1CC(c3cccs3)=NN1C(c1cccnc1)O2 (stereo not given) | 97.9% (active) |
| O=C(Nc1ccc(-c2ccccc2)cc1Cl)C1CC1 | 92.4% (active) |
| CCCOc1ccc(C2c3c(oc4ccc(C)cc4c3=O)C(=O)N2c2nccs2)cc1 (stereo not given) | -18.8% (inactive) |
| Cc1cccc(-n2ncc3c(=O)[nH]c(-n4nc(C)cc4N)nc32)c1 | 102% (active) |
| O=[N+]([O-])c1ccc(O)c2ncccc12 | 102% (active) |
| CN(C)c1cccc(-c2nc3cc(N)ccc3o2)c1 | 30.8% (inactive) |
| O=C1CC(=O)CC2(CCCC2)C1 | 22.1% (inactive) |
| O=C(Nc1ccc2c(c1)CN(C(=O)CCCc1cccs1)CC2)c1ccccn1 | 54.1% (active) |
| Cc1noc(C)c1CN1CCN2C=C(C(=O)Nc3ccc(-n4cccc4)cc3)OC2=NC1=O | 30.7% (inactive) |
| Fc1ccc(-c2cc(CNc3nccc(C4CCCC4)n3)no2)cc1 | 44.8% (inactive) |
| OC(c1ccccc1)c1nc(/C=C/c2ccccc2)cs1 (stereo not given) | 47.4% (inactive) |
| Cc1cccc(COc2ccc3c(C4CC4)noc3n2)c1 | 56% (active) |
| CN(Cc1c(F)cccc1Cl)c1cncc(-n2cccn2)n1 | 83.7% (active) |
| Cc1cccc(CO[C@]2(C(=O)NCC3CCCO3)CC(OCc3ccc(F)cc3)[C@H](O)[C@H](O)C2)c1 (stereo not given in full) | -13% (inactive) |

| Structure (SMILES) | inhibition |
| --- | --- |
| COCCNc1ncnc2c1c(-c1ccccc1)cn2-c1ccc(C)cc1 | 100% (active) |
| FC(F)(F)c1ccc(Nc2cnn(Cc3ccccc3)c2)nc1 | 58.1% (active) |
| Cc1cc(C)cc(Oc2cc(-n3nc(C)cc3C)ncn2)c1 | 65.7% (active) |
| Cc1cnc(C)c(Nc2nc(C(N)Cc3ccc(Cl)cc3)cs2)n1 (stereo not given) | 78.6% (active) |
| O=S(=O)(Nc1ccc(Br)cc1)c1ccc(Br)s1 | 96.8% (active) |
| Clc1ccccc1C(c1ccccc1)(c1ccccc1)n1ccnc1 | 68.1% (active) |
| O=[N+]([O-])c1cc(Cl)ccc1NS(=O)(=O)c1cccc(C(F)(F)F)c1 | -1.17% (inactive) |
| Fc1ccccc1CSc1ncnc2c1nnn2Cc1ccccc1F | 94.8% (active) |
| Cc1nc(-n2nc(C3CC3)cc2NC(=O)c2ccccc2F)[nH]c(=O)c1C | -15.9% (inactive) |
| COc1ccc(S(=O)(=O)Nc2ccc3c(c2)OC(F)(F)O3)cc1 | 33% (inactive) |
| Cc1c(C(=O)NCc2ccc(Cl)c(Cl)c2)sc(=O)n1Cc1ccc(F)cc1 | 17.9% (inactive) |
| O=C(COc1ccc(F)cc1)N1CCOC(COc2cccc(C(F)(F)F)c2)C1 (stereo not given) | 15.7% (inactive) |
| CCCn1nnnc1NCc1cccn1C | 1.45% (inactive) |
| O=S(=O)(NCCC1=CCCCC1)c1cccc2nonc12 | -1.1% (inactive) |
| Cc1nc(Cl)sc1S(=O)(=O)NCC(C)c1ccccc1 (stereo not given) | 24.9% (inactive) |
| CCNC(=O)Cc1csc(SCc2ccc(C)cc2)n1 | 72.3% (active) |
| CC1COCCN1C(=O)NC(c1cc(F)ccc1F)C1CC1 (stereo not given) | -42.7% (inactive) |
| CC(C)c1nc2c(c(=O)c3ccccc3n2C)c(=O)n1Cc1ccccc1 | -29.9% (inactive) |
| Cc1cccc(OCc2ccc(C(N)=O)cc2)c1C | 64.1% (active) |
| CN(Cc1ccccc1)C(=O)NCCc1ccc2c(c1)CCO2 | 66.7% (active) |
| COCCN=c1scc(-c2ccc(Br)cc2)n1N=Cc1ccc(F)cc1 | 40.8% (inactive) |
| COc1cccc(Oc2ccc(C(F)(F)F)cc2NC(C)=O)c1 | 82.6% (active) |
| CCN1CCc2c(sc(NC(=O)c3ccc([N+](=O)[O-])cc3)c2-c2nc3ccccc3s2)C1 | 42.7% (inactive) |
| Cc1ccc(OC(C)C(=O)Nc2ccc3c(c2)CCC3)cc1 (stereo not given) | 1.9% (inactive) |
| Cc1ccnc(N2CCN(c3ncnc4scc(-c5ccc(F)cc5)c34)CC2)c1 | 3.93% (inactive) |
